Calls of active or inactive are those of the source.

A short description of this experiment: S. cerevisiae RM11-1a growth modifiers, primary screen, strain RM11-1a, OD600, basal, 24 h (AID 1177).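 Note: cultures grown under basal conditions with no added stressor; test concentration not given here.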 Conditions: OD600, 24 h, higher = more signal, called active from +8 up or from −8 down.
On to `[N-]=[N+]=NCc1ccccc1C[C@@]1(C(=O)N2CCCCC2)N=C(c2ccc(OCCCO)cc2)O[C@@H]1c1ccccc1CN=[N+]=[N-]`, for which the z-score is 1.61 (inactive).
In the case of `COC(=O)[C@@]1(Cc2ccc(OC)cc2)[C@H]2c3cc(C(=O)N4CCCC4)n(Cc4ccc(S(C)(=O)=O)cc4)c3C[C@H]2CN1C(=O)c1ccccc1`, the z-score is 0.115 (inactive).
In the case of `CCOC(=O)C[C@H]1[C@H](OC(=O)c2ccc(C(=O)c3ccccc3)cc2)[C@@H](NC(=O)CC(C)C)c2cc(OCCCO)ccc2N1C(=O)Cc1ccc(OC)cc1` it was 0.113 (inactive); in that of `O=C1C2C=CC(C(O)c3ccco3)N(Nc3ccccc3)C2C(=O)N1c1ccccc1` (centres undefined), 0.829 (inactive); in that of `Cc1ccc(F)cc1S(=O)(=O)N[C@@H]1CCN(Cc2cccc3[nH]ccc23)C1`, -0.367 (inactive).
For `CCOC(=O)C1=C[C@@H](c2ccccc2)N(S(=O)(=O)c2ccc(C)cc2)[C@H]1c1ccccc1`, the z-score is 0.398 (inactive).
In the case of `COCCOC(=O)N1C(=O)[C@@]2(c3cc(C#CCC(C(=O)OC)C(=O)OC)ccc31)[C@H](c1ccc(OCCO)cc1)N1[C@H](c3ccccc3)[C@H](c3ccccc3)OC(=O)[C@H]1[C@@H]2C(=O)Nc1nc2ccccc2s1`, the z-score was 3.24 (inactive).
Turning to `COC(=O)[C@@]1(Cc2ccccc2CN=[N+]=[N-])N=C(c2ccc(OCCCO)cc2)O[C@H]1c1ccccc1`, the z-score was 2.81 (inactive).
Consider `COC(=O)C(CC#Cc1ccc2c(c1)[C@]1(C(=O)N2)[C@H](c2ccc(OCCO)cc2)N2[C@H](c3ccccc3)[C@H](c3ccccc3)OC(=O)[C@H]2[C@@H]1C(=O)N1CCN(c2ncccn2)CC1)C(=O)OC`, for which the z-score was 1.79 (inactive).
In the case of `CCCCCCCCCCC(O)C1C=CC2C(=O)N(C)C(=O)C2N1Nc1cc(OC)c(OC)c(OC)c1` (centres undefined), the z-score is 0.439 (inactive).
Take `C=CCC(OC(C)=O)[C@@H]1[C@@H](N(Cc2ccc(-c3ccccc3)cc2)C(=O)c2ccc(C)cc2)c2cc(OCCCO)ccc2N1C(=O)Cc1ccc2ccccc2c1` (some centres undefined): the z-score was -1.72 (inactive).
As for `Cc1cccc([C@H]2C[C@H]3C(Br)=C[C@@H]2C(=O)[C@]32CO2)c1`, the z-score is 0.622 (inactive).
In the case of `O=C(O)[C@H]1C[C@H]2C(=O)N[C@@H](Cc3ccccc3)C(=O)N2[C@H]1c1cccc(OCCO)c1` it was -0.655 (inactive); in that of `Cc1cccc([C@H]2C[C@H]3C(I)=C[C@@H]2C(=O)[C@]32CO2)c1`, -0.639 (inactive); in that of `COc1cc(NN2C(C(O)c3ccc(I)cc3)C=CC3C(=O)N(c4ccccc4)C(=O)C32)cc(OC)c1OC` (centres undefined), 0.0247 (inactive).
As to `CCN(CC)c1ccc(N2CC=CC34O[C@@H]5/C=C\CCC(C)OC(=O)C5[C@H]3C(=O)N(C(C)CO)[C@@H]4C2=O)cc1` (some centres undefined), the z-score was 0.507 (inactive).
Take `C=CC[C@H](OC(=O)Nc1ccc(SC)cc1)c1ccc(OCCO)cc1`: the z-score was 1.07 (inactive).
In the case of `COCCOC(=O)N1C(=O)[C@@]2(c3cc(C#CCCO)ccc31)[C@H](c1ccccc1OCCO)N1[C@H](c3ccccc3)[C@H](c3ccccc3)OC(=O)[C@H]1[C@@H]2C(=O)N1CCCCCCC1` it was 2.11 (inactive).
In the case of `CC(C)C(=C=CC[C@H](O)c1cccc(OCCO)c1)CCO` it was -0.661 (inactive); in that of `CCCCNC(=O)c1ccc(C#C[Si](C(C)C)(C(C)C)C(C)C)c(OC(C)=O)c1`, 0.0679 (inactive); in that of `C[C@@]12COC[C@]13C=C(Br)[C@H](C2)[C@@]1(CO1)C3=O`, -0.187 (inactive).
In the case of `CC(C)[C@H]1NC(=O)[C@@]23C(=O)N[C@@H](Cc4ccccc4)C2[C@H](C)[C@@]2(C)O[C@H]2C3/C=C/CCC/C=C/CNC(=O)[C@H](Cc2ccccc2)NC1=O` (some centres undefined), the z-score was -0.201 (inactive).
As to `COCCCNC(=O)[C@@]1(Sc2ccc(C)cc2)CC(=O)N(C(C)C)[C@@H]1c1ccc(CO)cc1I`, the z-score is -1.82 (inactive).
For `CN(C)CCCCNC(=O)[C@H]1C[C@H]2C(=O)N[C@@H](CCCC[N+](C)(C)C)C(=O)N2[C@H]1c1ccc(O)cc1`, the z-score was -1.11 (inactive).

These data come from PubChem BioAssay.
